Test results from the supplement of paper PMC13380429.

Tested on: Vero E6 infected with SARS-CoV-2
Test: inhibition of SARS-CoV-2 cytopathic effect; higher = more antiviral protection, active = above 15
Details: 48 h

Measured: inhibition of SARS-CoV-2 cytopathic effect

[NH-]c1c[n+](N2CCOCC2)no1 [linsidomine]
inactive: 1 nM 0.45% | 8.33 nM 3.55% | 100 nM 0.57% | 833.33 nM -0.32% | 10000 nM 1.99%

C[C@]12C[C@H](O)[C@H]3[C@@H](CCC4=CC(=O)CC[C@@]43C)[C@@H]1CC[C@@H]2C(=O)CO [corticosterone]
inactive: 1 nM -1.19% | 8.33 nM -0.88% | 100 nM 0.56% | 833.33 nM -0.38% | 10000 nM 0.43%

COc1cc(NC(C)CCCN)c2ncccc2c1 (stereo not given) [primaquine]
inactive: 1 nM 1.68% | 8.33 nM 2.25% | 100 nM 0.83% | 833.33 nM 1.27% | 10000 nM 3.23%

C[C@@H]1CC(=O)c2c(ccc3c2C(=O)c2cccc(O)c2C3=O)C1 [ochromycinone]
inactive: 1 nM -3.4% | 8.33 nM -1.61% | 100 nM -3.55% | 833.33 nM -1.87% | 10000 nM -3.84%

OC(CCN1CCCCC1)(c1ccccc1)c1ccccc1 [pridinol]
inactive: 1 nM 3.98% | 8.33 nM 4.59% | 100 nM -0.32% | 833.33 nM -9.56% | 10000 nM 0.53%

CN(C)CCCn1cc(C2=C(c3c[nH]c4ccccc34)C(=O)NC2=O)c2ccccc21
inactive: 1 nM 2.56% | 8.33 nM 1.35% | 100 nM 1.36% | 833.33 nM 0.57% | 10000 nM 13.2%

O=C(O)c1cc(O)c(O)c(O)c1 [gallic-acid]
inactive: 1 nM -1.87% | 8.33 nM 0.61% | 100 nM 3.05% | 833.33 nM -1.88% | 10000 nM 6.6%

Cc1ccccc1-n1c(CF)nc2ccc(N)cc2c1=O [afloqualone]
inactive: 1 nM -0.9% | 8.33 nM 0.95% | 100 nM -0.71% | 833.33 nM -0.49% | 10000 nM 1.46%

COCCc1ccc(OCC(O)CNC(C)C)cc1 (stereo not given) [metoprolol]
inactive: 1 nM 2% | 8.33 nM 1.22% | 100 nM -0.12% | 833.33 nM -0.66% | 10000 nM 1.25%

CC1=C(C(=O)O)N2C(=O)[C@@H](NC(=O)[C@H](N)c3ccccc3)[C@H]2SC1 [cephalexin]
inactive: 1 nM 2.47% | 8.33 nM 0.37% | 100 nM 0.73% | 833.33 nM -1.01% | 10000 nM -3.66%

CC(C)(C)C(=O)OCC(=O)[C@H]1CC[C@H]2[C@@H]3CCC4=CC(=O)CC[C@]4(C)[C@H]3CC[C@]12C [desoxycorticosterone-pivalate]
inactive: 1 nM -1.6% | 8.33 nM 0.71% | 100 nM -0.4% | 833.33 nM -0.12% | 10000 nM 0.98%

Nc1cc2c3ccccc3ccc2c2ccccc12 [6-aminochrysene]
inactive: 1 nM 1.36% | 8.33 nM 2.29% | 100 nM 2.99% | 833.33 nM -3.94% | 10000 nM 1.34%

Cc1cc(/C=C/c2ccc3cc(N(C)C)ccc3[n+]2C)c(C)n1-c1ccccc1 [pyrvinium-pamoate]
inactive: 1 nM -1.06% | 8.33 nM -0.84% | 100 nM -3.02% | 833.33 nM -2.46% | 10000 nM -13.7%

Nc1cc(C(F)(F)F)c(-c2nc(N3CCOCC3)nc(N3CCOCC3)n2)cn1
inactive: 1 nM -0.85% | 8.33 nM 5.6% | 100 nM 1.97% | 833.33 nM 1.89% | 10000 nM -3.26%

OCc1cncc(F)c1 [5-fluoro-3-pyridyl-methanol]
inactive: 1 nM -1.88% | 8.33 nM 0.14% | 100 nM -10.8% | 833.33 nM -0.19% | 10000 nM -2.94%

Cn1cc(C[C@@H](N)C(=O)O)c2ccccc21 [indoximod]
inactive: 1 nM -3.51% | 8.33 nM -2.58% | 100 nM -2.33% | 833.33 nM -1.85% | 10000 nM -1.3%

CC(C)=CCC/C(C)=C/CC/C(C)=C/C=C/C(C)=C/C(=O)O [peretinoin]
inactive: 1 nM 0.75% | 8.33 nM 0.23% | 100 nM -1.49% | 833.33 nM 0.48% | 10000 nM 0.08%
